Among the data in PubChem BioAssay are composite z-score and z-score values, retold here.

For assay [1], the system named is Wnt5a (protein binding on small-molecule microarray). In words: Wnt5a binders on small-molecule microarray, primary screen, biophysical, 635/667 nm fluorescence (AID 1142).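 Also: fluorescence read at 667 nm with signal to noise per printed feature.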 To be noted: 635 nm fluorescence, higher = more signal.
Assay [2] is described as follows: cell viability in Huh7 cells, primary screen, cytotoxicity control for HCV replication inhibitor project, CellTiter-Glo luminescence, basal, 48 h (AID 1143).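 Also: Huh7 hepatoma cells carrying a hepatitis C replication reporter with no stimulus; test concentration not given here.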 To be noted: Huh7 HCV replicon, higher = more signal, called active from +8 up or from −8 down.
Assay [3] is described as follows: P. aeruginosa biofilm formation inhibitors, primary screen, PAO1 strain, BacTiter-Glo luminescence, LB-PBS (AID 1144). Particulars: 12 h, higher = more signal.
Assay [4] can be described thus: CREB reporter modulators without forskolin, primary screen, cell-based, PC12, CRE-LacZ reporter, unstimulated (AID 1145). To be noted: no forskolin, luminescence, 4.5 h, higher = more signal, called active from +8 up or from −8 down.
A short description of assay [5]: CREB reporter modulators under forskolin, primary screen, cell-based, PC12, CRE-LacZ reporter, forskolin-stimulated (AID 1146).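 Also: PC12 cells with 6xCRE LacZ reporter stimulated by forskolin 10 µM; beta-galactosidase reporter signal reflecting CREB driven transcription.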 Particulars: luminescence, 4.5 h, higher = more signal, called active from +8 up or from −8 down.
In assay [6] the target is Streptavidin (Streptomyces avidinii) (UniProt P22629). In words: streptavidin binders on small-molecule microarray, primary screen, artefact control for SMM compound annotation, biophysical, 635/667 nm fluorescence (AID 1147).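 Also: signal reflects streptavidin binding to arrayed compounds as a control protein.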 To be noted: streptavidin binding, higher = more signal.
The nature of assay [7]: small-molecule binders of probe aInhba, primary screen, biochemical, small-molecule microarray, 635/667 nm fluorescence (AID 1148).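 Also: score merges 667nm spot fluorescence with signal-to-noise for antibody binding to printed compounds.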 To be noted: higher = more signal.
Assay [8] has as its target Torsin-1A (Homo sapiens) (UniProt O14656). Briefly: torsin A binders from cell lysate, primary screen, small-molecule microarray, wild-type, 635/667 nm (AID 1149). Particulars: COS7 hTOR1A-WT lysate, 635 nm fluorescence, higher = more signal.
For assay [9] the target is unchanged. Briefly: small-molecule binders of mutant TOR1A in lysate, primary screen, cell lysate, small-molecule microarray, COS7 lysate, 635/667 nm fluorescence (AID 1150).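 Also: score pools 667 nm emission and signal to noise measuring lysate protein binding.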 Particulars: COS7 hTOR1A mutant lysate, 635 nm fluorescence, higher = more signal.
In assay [10] the test system is Sonic hedgehog protein (Shh). Briefly: small-molecule binders of Shh protein, primary screen, biochemical, small-molecule microarray, 635/667 nm fluorescence (AID 1151).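 Also: Shh protein binding to compounds spotted on small-molecule microarray slides; score combines spot fluorescence intensity with signal-to-noise across triplicate slides.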 Particulars: small-molecule microarray binding, 635 nm fluorescence; higher = more signal.
Assay [11] in a line: E. coli DRC41 culture turbidity changes, primary screen, E. coli filamentation inducer project, strain DRC41, OD650, 48 h (AID 1152).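 Also: E. coli MC1000 strain DRC41 lacking acrAB efflux pump and sulA.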 Particulars: E. coli DRC41 (acrAB sulA), higher = more signal, called active from +8 up or from −8 down.
A short description of assay [12]: small-molecule binders of probe aLefty1, primary screen, biochemical, small-molecule microarray, 635/667 nm fluorescence (AID 1153).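 Also: score merges spot fluorescence with signal-to-noise ratio from the scanned slide images.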 To be noted: higher = more signal.
Assay [13] can be described thus: PSAC antagonists in infected red cells, primary screen, cell-based, P. falciparum Indochina, OD700, 1 h (AID 1154). Particulars: P. falciparum Indochina infected RBC osmotic lysis, higher = more signal, called active from +8 up or from −8 down.
Assay [14] can be described thus: PSAC antagonists in infected red cells, primary screen, cell-based, P. falciparum Indochina, OD700, 2 h (AID 1155).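 Also: lysis reports solute entry through the parasite surface anion channel PSAC; channel blockers reduce lysis of infected cells.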 To be noted: P. falciparum Indochina infected erythrocytes, osmotic lysis OD700; higher = more signal, called active from +8 up or from −8 down.
The nature of assay [15]: osmotic lysis modulators in infected erythrocytes, primary screen, PSAC antagonist project, cell-based, P. falciparum Indochina, OD700, 3 h (AID 1156). To be noted: higher = more signal, called active from +8 up or from −8 down.
Assay [16] in a line: PSAC antagonists in infected red cells, primary screen, cell-based, P. falciparum Indochina, OD700, 18 h (AID 1157). Particulars: P. falciparum Indochina infected erythrocytes, osmotic lysis OD700, 18 h; higher = more signal, called active from +8 up or from −8 down.
Assay [17] is described as follows: modulators of S6 phosphorylation in cells, primary screen, cell-based, A549, cytoblot, luminescence, serum-stimulated (AID 1158).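 Also: serum-stimulated A549 lung adenocarcinoma cells; signal is phosphorylated S6 detected by cytoblot immunostaining with HRP secondary.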 To be noted: A549 phospho-S6 cytoblot, 5 h, higher = more signal.
Assay [18] deals with NADPH oxidase 2 (Homo sapiens) (UniProt P04839). In words: NOX2-dependent H2O2 signal modulators, primary screen, NOX inhibitor project, cell-based, HEK293-NOX2, PMA-stimulated, Amplex Red fluorescence (AID 1159). Also: test concentration not given here. Particulars: 45 min, higher = more signal, called active from +8 up or from −8 down.
For assay [19], the target named is NADPH oxidase 4 (Homo sapiens) (UniProt Q9NPH5). In words: NOX4-dependent H2O2 signal modulators, primary screen, NOX inhibitor project, cell-based, HEK293-NOX4, tetracycline-induced, Amplex Red fluorescence (AID 1160). To be noted: 45 min, higher = more signal, called active from +8 up or from −8 down.
The target of assay [20] is NADPH oxidase 5 (Homo sapiens) (UniProt Q96PH1). Briefly: NOX5-dependent H2O2 signal modulators, primary screen, NOX inhibitor project, cell-based, HEK293-NOX5, Amplex Red fluorescence (AID 1161). Particulars: HEK293-NOX5, ionomycin, 45 min, higher = more signal.

The source made the active and inactive calls. Unless noted, no rule for the calls is given here.

Sequence of Streptavidin (Streptomyces avidinii) (P22629 whole entry, looked up): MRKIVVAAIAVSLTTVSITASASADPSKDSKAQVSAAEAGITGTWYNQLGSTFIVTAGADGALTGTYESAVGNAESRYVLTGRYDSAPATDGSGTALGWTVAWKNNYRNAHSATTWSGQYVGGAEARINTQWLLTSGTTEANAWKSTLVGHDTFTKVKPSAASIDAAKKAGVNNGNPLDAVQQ
Sequence of Torsin-1A (Homo sapiens) (O14656 whole entry, looked up): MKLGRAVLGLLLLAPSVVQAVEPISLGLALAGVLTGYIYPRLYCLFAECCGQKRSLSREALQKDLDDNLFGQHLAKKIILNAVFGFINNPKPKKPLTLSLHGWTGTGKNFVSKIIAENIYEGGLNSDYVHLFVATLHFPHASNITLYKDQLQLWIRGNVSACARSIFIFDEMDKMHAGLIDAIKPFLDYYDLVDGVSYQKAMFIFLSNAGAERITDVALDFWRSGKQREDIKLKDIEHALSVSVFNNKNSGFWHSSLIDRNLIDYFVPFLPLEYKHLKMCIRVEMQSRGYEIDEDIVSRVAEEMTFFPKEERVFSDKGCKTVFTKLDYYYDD
Sequence of NADPH oxidase 4 (Homo sapiens) (Q9NPH5 whole entry, looked up): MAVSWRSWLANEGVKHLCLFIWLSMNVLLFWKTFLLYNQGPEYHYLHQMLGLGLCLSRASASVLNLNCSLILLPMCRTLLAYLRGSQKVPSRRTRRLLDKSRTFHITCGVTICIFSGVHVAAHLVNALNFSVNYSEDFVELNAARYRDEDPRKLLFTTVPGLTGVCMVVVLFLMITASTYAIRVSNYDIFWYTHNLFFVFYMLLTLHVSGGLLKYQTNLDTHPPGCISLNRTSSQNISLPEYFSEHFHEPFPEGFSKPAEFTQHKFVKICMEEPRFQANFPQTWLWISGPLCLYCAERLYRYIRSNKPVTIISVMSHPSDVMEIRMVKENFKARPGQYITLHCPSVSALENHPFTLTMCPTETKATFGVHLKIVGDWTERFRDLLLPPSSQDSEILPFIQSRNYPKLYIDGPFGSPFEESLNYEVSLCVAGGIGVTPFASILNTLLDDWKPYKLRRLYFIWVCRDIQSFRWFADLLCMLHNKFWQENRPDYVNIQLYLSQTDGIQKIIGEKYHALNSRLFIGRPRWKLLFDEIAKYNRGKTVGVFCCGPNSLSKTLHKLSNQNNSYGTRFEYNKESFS
Sequence of NADPH oxidase 5 (Homo sapiens) (Q96PH1 whole entry, looked up): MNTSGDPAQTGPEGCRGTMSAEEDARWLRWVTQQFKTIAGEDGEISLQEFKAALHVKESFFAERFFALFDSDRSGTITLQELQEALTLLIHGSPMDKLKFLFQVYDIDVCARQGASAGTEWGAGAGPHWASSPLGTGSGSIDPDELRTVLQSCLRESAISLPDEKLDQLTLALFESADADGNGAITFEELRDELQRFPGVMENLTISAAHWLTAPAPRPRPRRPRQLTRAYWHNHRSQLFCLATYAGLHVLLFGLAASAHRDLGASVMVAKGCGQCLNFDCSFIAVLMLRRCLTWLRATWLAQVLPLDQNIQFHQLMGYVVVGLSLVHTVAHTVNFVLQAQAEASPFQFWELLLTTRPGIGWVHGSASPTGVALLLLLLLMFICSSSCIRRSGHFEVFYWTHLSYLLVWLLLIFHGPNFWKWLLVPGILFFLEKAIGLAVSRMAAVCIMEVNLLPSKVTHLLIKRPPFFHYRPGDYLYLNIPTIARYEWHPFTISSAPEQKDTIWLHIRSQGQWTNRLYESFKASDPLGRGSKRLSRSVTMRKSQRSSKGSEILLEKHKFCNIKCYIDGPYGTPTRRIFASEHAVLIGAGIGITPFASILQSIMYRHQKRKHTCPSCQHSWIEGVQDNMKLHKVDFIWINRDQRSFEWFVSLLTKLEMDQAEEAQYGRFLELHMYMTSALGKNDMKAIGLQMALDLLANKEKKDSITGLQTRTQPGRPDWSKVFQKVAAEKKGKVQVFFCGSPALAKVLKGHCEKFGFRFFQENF
Sequence of NADPH oxidase 2 (Homo sapiens) (P04839 whole entry, looked up): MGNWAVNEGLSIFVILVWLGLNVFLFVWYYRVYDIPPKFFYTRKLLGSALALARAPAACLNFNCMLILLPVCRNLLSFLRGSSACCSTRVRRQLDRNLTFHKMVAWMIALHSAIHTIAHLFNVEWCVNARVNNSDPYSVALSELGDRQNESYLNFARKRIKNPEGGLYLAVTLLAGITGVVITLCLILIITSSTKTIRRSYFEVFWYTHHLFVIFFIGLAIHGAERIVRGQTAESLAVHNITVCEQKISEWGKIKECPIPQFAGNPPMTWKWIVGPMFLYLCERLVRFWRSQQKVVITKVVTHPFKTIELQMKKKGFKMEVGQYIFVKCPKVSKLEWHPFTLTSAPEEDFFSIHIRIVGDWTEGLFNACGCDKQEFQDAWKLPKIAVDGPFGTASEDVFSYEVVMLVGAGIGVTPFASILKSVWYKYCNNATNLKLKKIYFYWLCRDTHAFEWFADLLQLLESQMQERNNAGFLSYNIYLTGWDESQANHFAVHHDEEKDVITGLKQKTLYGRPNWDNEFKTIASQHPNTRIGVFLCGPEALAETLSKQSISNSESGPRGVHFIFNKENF

Consider `COc1cc(OC)c(C(O)C2C=CC3C(=O)N(Cc4ccccc4)C(=O)C3N2n2cnnc2)cc1Br` (stereo not given), for which the composite z-score is 0.25 in assay [1]; 1.22 in assay [6]; -0.0087 in assay [7]; 2.73 with Torsin-1A (Homo sapiens) [8]; 2.4 in the assay with Torsin-1A (Homo sapiens) [9]; 0.116 in assay [10]. This molecule also showed a composite z-score in assay [12] of 0.0509. For the same molecule, the z-score in assay [2] was -3.56 (inactive); in [3] it was -0.664 (inactive); in [4], 0.677 (inactive); in [5], -1.4 (inactive); in assay [11], -1.21 (inactive); in assay [13], -0.0011 (inactive). The z-score in assay [14] was -0.731 (inactive); in assay [15], 1.34 (inactive); in assay [16], -2.29 (inactive); in assay [17], 1.71; in assay [18] it was -3.2 (inactive); in assay [19], -1.35 (inactive). In assay [20], this molecule displayed a z-score of -3.53.
Regarding `CCCC[C@@H]1C[C@H]1[C@@H](NC(=O)c1cccs1)c1ccccc1C(F)(F)F`, the composite z-score is 0.0098 in [1]; 2.1 in [6]; 0.274 in [7]; 0.458 in the assay with Torsin-1A (Homo sapiens) [8]; 0.555 with Torsin-1A (Homo sapiens) [9]; -0.142 in [10]. Also, the composite z-score in assay [12] came out at 0.294. In addition, the z-score in assay [2] is -1.37 (inactive); in assay [3] it was -1.3 (inactive); in assay [4] it was 0.587 (inactive); in [5], 1.4 (inactive); in [11], -1.04 (inactive); in [13], 1.89 (inactive). Moreover, the z-score was 1.12 (inactive) in assay [14]; -0.37 (inactive) in assay [15]; 0.544 (inactive) in assay [16]; -0.423 in assay [17]; -1.39 (inactive) in assay [18]; -3.14 (inactive) in assay [19]. In [20], this molecule came in with a z-score of -0.173.
As to `Cc1cc(C)c(C(O)C2C=CC3C(=O)N(c4ccccc4)C(=O)C3N2Nc2ccccc2F)c(C)c1` (stereo not given), the composite z-score in [1] was -0.122; in [6] it was 0.563; in assay [7] it was 0.122; with Torsin-1A (Homo sapiens) [8], -0.489; with Torsin-1A (Homo sapiens) [9] it was -0.395; in [10] it was 0.0807. The molecule also came in with a composite z-score in assay [12] of -0.0111. For the same molecule, the z-score in [2] is 0.224 (inactive); in assay [3] it was -0.386 (inactive); in [4], 0.44 (inactive); in assay [5], -0.425 (inactive); in [11], -1.56 (inactive); in assay [13], 1.33 (inactive). For the same molecule, the z-score in assay [14] is 1.35 (inactive); in [15], -0.167 (inactive); in assay [16] it was 1.32 (inactive); in [17], -0.855; in [18], -0.611 (inactive); in assay [19] it was -0.918 (inactive). In assay [20], this molecule displayed a z-score of -0.344.
On to `CCCNC(=O)[C@@]1(Sc2ccc(C)cc2)CC(=O)N(C2Cc3ccccc3C2)[C@@H]1c1ccc(CO)cc1I`, for which the composite z-score in [1] is 0.196; in assay [6] it was 0.419; in assay [7] it was 0.27; with Torsin-1A (Homo sapiens) [8], 0.418; with Torsin-1A (Homo sapiens) [9] it was 0.309; in assay [10], 0.737. The molecule further registered a composite z-score in assay [12] of 0.844. Also, the z-score in [2] is -0.812 (inactive); in assay [3] it was 0.594 (inactive); in assay [4] it was -0.374 (inactive); in [5], 1.73 (inactive); in assay [11] it was 0.815 (inactive); in [13], 9.9 (active). The z-score in assay [14] is 2.14 (inactive); in assay [15], -0.377 (inactive); in assay [16], 0.695 (inactive); in [17], -0.303; in assay [18], 0.716 (inactive); in [19], -0.892 (inactive). In addition, in assay [20], the z-score was found to be 0.67.
Turning to `CCCCCN1CC=CC23O[C@@H]4C=CCCOC(=O)C4[C@H]2C(=O)N(CCCCCCO)[C@@H]3C1=O` (stereo not given in full), the composite z-score in assay [1] was -0.296; in [6], -0.943; in assay [7], -0.263; with Torsin-1A (Homo sapiens) [8], 1.13; with Torsin-1A (Homo sapiens) [9] it was 2.1; in [10], 0.0725. Further, the composite z-score in [12] is -0.324. The z-score in [2] was -0.181 (inactive); in assay [3] it was -0.00872 (inactive); in [4] it was -1.03 (inactive); in assay [5], -0.215 (inactive); in assay [11] it was 0.457 (inactive); in [13] it was 1.07 (inactive). Besides, the z-score was 0.705 (inactive) in assay [14]; 1.01 (inactive) in assay [15]; 0.407 (inactive) in assay [16]; 1.59 in assay [17]; 1.27 (inactive) in assay [18]; -0.0418 (inactive) in assay [19]. Further, in assay [20], the z-score came out at 2.08.
Turning to `CCCCC=C[C@@H](NC(=O)OCc1ccccc1Cl)c1ccccc1`, the composite z-score is 1.45 in assay [1]; 0.484 in [6]; 0.592 in assay [7]; -0.266 in the assay with Torsin-1A (Homo sapiens) [8]; 0.665 with Torsin-1A (Homo sapiens) [9]; 0.62 in assay [10]. In assay [12], this molecule came in with a composite z-score of 2.4. Also, the z-score in assay [2] is -0.392 (inactive); in assay [3], -0.146 (inactive); in assay [4], 0.394 (inactive); in assay [5] it was 1.02 (inactive); in assay [11] it was -2.07 (inactive); in assay [13], 0.278 (inactive). The z-score in [14] is 0.894 (inactive); in assay [15] it was 0.806 (inactive); in assay [16], 0.887 (inactive); in [17], -0.0327; in assay [18] it was 0.027 (inactive); in assay [19], -0.52 (inactive). For the same molecule, the z-score in assay [20] turned out to be 1.24.
On to `COC(=O)[C@@H]1N=C(c2ccc(OCCCO)cc2)O[C@@H]1C`, for which the composite z-score in assay [1] is 0.186; in assay [6], -0.69; in assay [7], 0.0225; with Torsin-1A (Homo sapiens) [8] it was 0.0429; with Torsin-1A (Homo sapiens) [9], -0.425; in assay [10], 0.369. This molecule also had a composite z-score in [12] of 0.0945. Also, the z-score was 0.0511 (inactive) in assay [2]; -0.123 (inactive) in assay [3]; -0.31 (inactive) in assay [4]; 0.421 (inactive) in [5]; 0.608 (inactive) in [11]; 19 (active) in assay [13]. Also, the z-score in assay [14] is 2.23 (inactive); in assay [15] it was 0.404 (inactive); in assay [16], 0.448 (inactive); in [17] it was 0.299; in assay [18], -1.93 (inactive); in [19], 0.134 (inactive). In assay [20], this molecule came in with a z-score of -0.647.
As for `CCCCNC(=O)c1ccc(C#CC(C)(C)C)c(OC(C)=O)c1`, the composite z-score in assay [1] was 0.0744; in [6], 1.01; in assay [7], -0.21; with Torsin-1A (Homo sapiens) [8], 0.121; in the assay with Torsin-1A (Homo sapiens) [9], 0.686; in assay [10], 0.804. In addition, the composite z-score in assay [12] is -0.148. The z-score is -1.7 (inactive) in assay [2]; -0.245 (inactive) in assay [3]; 1.78 (inactive) in [4]; -0.512 (inactive) in assay [5]; 0.567 (inactive) in assay [11]; 4.63 (inactive) in [13]. The z-score is 0.802 (inactive) in assay [14]; 2.09 (inactive) in assay [15]; 0.181 (inactive) in [16]; 0.355 in [17]; -0.137 (inactive) in assay [18]; 0.344 (inactive) in assay [19]. In addition, in [20], the z-score was determined as 0.416.
